Source: article PMC7862700, “An all-to-all approach to the identification of sequence-specific readers for epigenetic DNA modifications on cytosine”

How the values were obtained:
Assay in all cases: DAPPL (digital affinity profiling via proximity ligation, sequencing); 10 mM Tris-HCl pH 7.5, 50 mM NaCl, 1 mM DTT, 4% glycerol, room temperature, 30 min; GST-TFs on glutathione beads, 16-mer random dsDNA library, 0.1% formaldehyde crosslink after washing; high values mean tight binding
FLI1 = target: T1, FLI1 (Homo sapiens, UniProt Q01543 1-452); details: protein: recombinant; tags: N-terminal GST; dsDNA, one strand shown
T1 sequence: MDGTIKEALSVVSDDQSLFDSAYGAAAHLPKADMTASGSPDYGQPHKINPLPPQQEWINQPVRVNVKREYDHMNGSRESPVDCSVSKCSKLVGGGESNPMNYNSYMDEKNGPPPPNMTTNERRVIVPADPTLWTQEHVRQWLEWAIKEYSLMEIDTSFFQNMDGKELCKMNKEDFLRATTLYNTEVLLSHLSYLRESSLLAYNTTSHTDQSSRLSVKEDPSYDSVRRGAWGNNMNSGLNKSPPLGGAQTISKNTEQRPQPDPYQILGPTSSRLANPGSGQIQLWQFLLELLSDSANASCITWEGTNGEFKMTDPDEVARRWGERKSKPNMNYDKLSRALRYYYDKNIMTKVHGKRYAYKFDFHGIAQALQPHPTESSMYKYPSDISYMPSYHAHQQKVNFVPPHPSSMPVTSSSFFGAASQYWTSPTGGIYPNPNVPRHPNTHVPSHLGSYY
Method in brief: (§1)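 Each value of binding signal is a hexamer's read frequency for a factor divided by the same hexamer's frequency in the tag-only sample. Barcoded, bead-captured GST fusions of human transcription factors made in yeast were pooled with that sample and incubated with 200 nmole of a random double-stranded 16-mer DNA library in Tris/NaCl/DTT/glycerol buffer at room temperature for 30 min. Washing, 0.1% formaldehyde crosslinking, proximity ligation, PCR and Illumina NextSeq500 sequencing followed.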

ELK1 = target: T2, ELK1 (Homo sapiens, UniProt P19419 1-428); details: protein: recombinant; tags: N-terminal GST; dsDNA, one strand shown
T2 sequence: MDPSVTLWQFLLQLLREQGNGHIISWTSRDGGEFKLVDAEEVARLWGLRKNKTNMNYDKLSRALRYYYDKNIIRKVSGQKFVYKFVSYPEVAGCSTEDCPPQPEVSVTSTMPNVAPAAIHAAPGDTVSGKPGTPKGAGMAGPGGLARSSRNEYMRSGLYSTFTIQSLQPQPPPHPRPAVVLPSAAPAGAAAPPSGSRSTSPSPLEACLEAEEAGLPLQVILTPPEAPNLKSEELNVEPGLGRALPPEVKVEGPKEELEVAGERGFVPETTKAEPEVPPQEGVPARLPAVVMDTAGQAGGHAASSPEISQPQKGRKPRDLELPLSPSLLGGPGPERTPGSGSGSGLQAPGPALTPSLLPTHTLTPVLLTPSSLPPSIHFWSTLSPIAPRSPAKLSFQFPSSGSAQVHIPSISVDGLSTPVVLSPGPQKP
Method in brief: as §1

GABPA = target: T3, GABPA (Homo sapiens, UniProt Q06546 1-454); details: protein: recombinant; tags: N-terminal GST; dsDNA, one strand shown
T3 sequence: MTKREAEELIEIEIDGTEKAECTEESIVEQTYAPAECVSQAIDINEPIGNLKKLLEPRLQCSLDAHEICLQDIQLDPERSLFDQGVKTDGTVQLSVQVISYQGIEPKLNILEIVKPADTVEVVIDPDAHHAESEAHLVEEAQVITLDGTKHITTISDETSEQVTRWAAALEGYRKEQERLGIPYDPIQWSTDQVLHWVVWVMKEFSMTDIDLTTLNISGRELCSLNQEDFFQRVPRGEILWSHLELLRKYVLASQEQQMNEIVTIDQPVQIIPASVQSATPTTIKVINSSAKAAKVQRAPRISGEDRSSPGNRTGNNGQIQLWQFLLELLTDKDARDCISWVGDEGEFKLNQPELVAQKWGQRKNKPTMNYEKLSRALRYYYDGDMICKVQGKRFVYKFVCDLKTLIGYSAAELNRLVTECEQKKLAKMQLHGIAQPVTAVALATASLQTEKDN
Method in brief: as §1

ERG = target: T4, ERG (Homo sapiens, UniProt P11308 1-479); details: protein: recombinant; tags: N-terminal GST; dsDNA, one strand shown
T4 sequence: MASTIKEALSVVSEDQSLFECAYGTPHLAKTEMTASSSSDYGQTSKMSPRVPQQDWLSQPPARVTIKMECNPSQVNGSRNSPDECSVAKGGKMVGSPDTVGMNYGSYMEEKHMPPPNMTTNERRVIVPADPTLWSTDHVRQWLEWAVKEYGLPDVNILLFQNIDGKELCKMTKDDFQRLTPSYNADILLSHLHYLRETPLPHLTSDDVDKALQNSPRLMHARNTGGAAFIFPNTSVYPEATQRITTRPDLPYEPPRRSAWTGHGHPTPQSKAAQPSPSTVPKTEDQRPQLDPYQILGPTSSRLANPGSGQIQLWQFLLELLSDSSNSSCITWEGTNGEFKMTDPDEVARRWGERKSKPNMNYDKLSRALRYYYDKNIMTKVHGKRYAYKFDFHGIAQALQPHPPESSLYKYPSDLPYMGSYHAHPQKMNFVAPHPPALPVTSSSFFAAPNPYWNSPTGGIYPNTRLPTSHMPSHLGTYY
Method in brief: as §1

ELF1 = ELF1 (Homo sapiens, UniProt P32519 1-619); details: protein: recombinant; tags: N-terminal GST; dsDNA, one strand shown
Method in brief: as §1

EHF = target: T5, EHF (Homo sapiens, UniProt Q9NZC4 1-300); details: protein: recombinant; tags: N-terminal GST; dsDNA, one strand shown
T5 sequence: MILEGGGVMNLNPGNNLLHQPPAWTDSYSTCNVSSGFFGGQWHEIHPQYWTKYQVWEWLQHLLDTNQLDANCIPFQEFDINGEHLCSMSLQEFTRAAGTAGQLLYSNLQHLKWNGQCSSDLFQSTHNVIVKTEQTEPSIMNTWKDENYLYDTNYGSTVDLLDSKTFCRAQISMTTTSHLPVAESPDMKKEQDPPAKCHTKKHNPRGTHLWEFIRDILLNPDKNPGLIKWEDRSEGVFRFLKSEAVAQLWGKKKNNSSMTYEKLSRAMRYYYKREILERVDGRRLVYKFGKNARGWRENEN
Method in brief: as §1

SPI1 = SPI1 (Homo sapiens, UniProt P17947 1-270); details: protein: recombinant; tags: N-terminal GST; dsDNA, one strand shown
Method in brief: as §1

SPIB = SPIB (Homo sapiens, UniProt Q01892 1-262); details: protein: recombinant; tags: N-terminal GST; dsDNA, one strand shown
Method in brief: as §1

ELK3 = target: T6, ELK3 (Homo sapiens, UniProt P41970 1-407); details: protein: recombinant; tags: N-terminal GST; dsDNA, one strand shown
T6 sequence: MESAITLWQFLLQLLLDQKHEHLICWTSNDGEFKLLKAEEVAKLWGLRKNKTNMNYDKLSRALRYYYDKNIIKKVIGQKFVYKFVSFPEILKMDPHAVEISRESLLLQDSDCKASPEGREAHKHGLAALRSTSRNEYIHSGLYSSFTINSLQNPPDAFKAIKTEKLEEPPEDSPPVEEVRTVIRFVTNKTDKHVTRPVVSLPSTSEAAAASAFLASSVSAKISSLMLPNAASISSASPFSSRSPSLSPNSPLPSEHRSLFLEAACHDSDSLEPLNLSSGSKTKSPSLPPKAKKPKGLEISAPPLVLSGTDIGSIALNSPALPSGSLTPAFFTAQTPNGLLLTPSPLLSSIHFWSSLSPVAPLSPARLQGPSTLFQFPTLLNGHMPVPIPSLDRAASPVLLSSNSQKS
Method in brief: as §1

FEV = target: T7, FEV (Homo sapiens, UniProt Q99581 1-238); details: protein: recombinant; tags: N-terminal GST; dsDNA, one strand shown
T7 sequence: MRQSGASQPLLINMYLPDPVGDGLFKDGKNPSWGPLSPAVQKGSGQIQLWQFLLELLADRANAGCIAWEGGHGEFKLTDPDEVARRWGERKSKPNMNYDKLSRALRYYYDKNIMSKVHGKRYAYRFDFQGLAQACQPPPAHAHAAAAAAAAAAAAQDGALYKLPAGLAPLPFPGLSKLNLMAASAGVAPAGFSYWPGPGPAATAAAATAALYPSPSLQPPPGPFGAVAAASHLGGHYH
Method in brief: as §1

ETV5 = ETV5 (Homo sapiens, UniProt P41161 1-510); details: protein: recombinant; tags: N-terminal GST; dsDNA, one strand shown
Method in brief: as §1

HSF1 = HSF1 (Homo sapiens, UniProt Q00613 1-529); details: protein: recombinant; tags: N-terminal GST; chain copies: 3; dsDNA, one strand shown
Method in brief: as §1

SPIC = target: T8, SPIC (Homo sapiens, UniProt Q8N5J4 1-248); details: protein: recombinant; tags: N-terminal GST; dsDNA, one strand shown
T8 sequence: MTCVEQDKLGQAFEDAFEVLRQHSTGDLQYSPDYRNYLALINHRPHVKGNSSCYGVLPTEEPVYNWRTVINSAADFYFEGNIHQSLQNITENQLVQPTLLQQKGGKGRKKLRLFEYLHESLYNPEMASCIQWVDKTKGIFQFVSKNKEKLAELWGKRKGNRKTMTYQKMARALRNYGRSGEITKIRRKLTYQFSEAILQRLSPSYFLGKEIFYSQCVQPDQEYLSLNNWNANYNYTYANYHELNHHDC
Method in brief: as §1

ELF4 = ELF4 (Homo sapiens, UniProt Q99607 1-663); details: protein: recombinant; tags: N-terminal GST; dsDNA, one strand shown
Method in brief: as §1

ELK4 = target: T9, ELK4 (Homo sapiens, UniProt P28324-2 1-405); details: protein: recombinant; tags: N-terminal GST; dsDNA, one strand shown
T9 sequence: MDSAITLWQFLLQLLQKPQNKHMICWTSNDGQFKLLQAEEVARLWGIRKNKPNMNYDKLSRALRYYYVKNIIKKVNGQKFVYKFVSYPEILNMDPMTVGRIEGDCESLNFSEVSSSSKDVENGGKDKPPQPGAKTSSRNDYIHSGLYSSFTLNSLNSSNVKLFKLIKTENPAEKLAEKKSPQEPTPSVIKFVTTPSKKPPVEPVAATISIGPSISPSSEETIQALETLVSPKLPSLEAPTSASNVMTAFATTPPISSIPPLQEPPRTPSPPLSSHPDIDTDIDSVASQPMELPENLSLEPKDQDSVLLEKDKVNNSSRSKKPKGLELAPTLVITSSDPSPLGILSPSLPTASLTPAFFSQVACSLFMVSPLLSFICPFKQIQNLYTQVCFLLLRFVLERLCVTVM
Method in brief: as §1

ETV2 = target: T10, ETV2 (Homo sapiens, UniProt O00321 1-342); details: protein: recombinant; tags: N-terminal GST; dsDNA, one strand shown
T10 sequence: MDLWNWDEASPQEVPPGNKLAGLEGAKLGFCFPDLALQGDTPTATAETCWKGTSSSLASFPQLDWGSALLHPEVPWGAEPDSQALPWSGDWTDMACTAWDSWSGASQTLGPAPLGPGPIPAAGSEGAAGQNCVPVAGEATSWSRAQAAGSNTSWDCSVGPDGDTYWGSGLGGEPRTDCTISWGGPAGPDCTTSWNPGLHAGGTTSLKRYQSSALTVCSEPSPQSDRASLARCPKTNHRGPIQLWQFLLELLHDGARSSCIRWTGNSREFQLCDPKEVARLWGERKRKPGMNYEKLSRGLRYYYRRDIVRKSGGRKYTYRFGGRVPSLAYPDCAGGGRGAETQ
Method in brief: as §1

ELF3 = target: T11, ELF3 (Homo sapiens, UniProt P78545 1-371); details: protein: recombinant; tags: N-terminal GST; dsDNA, one strand shown
T11 sequence: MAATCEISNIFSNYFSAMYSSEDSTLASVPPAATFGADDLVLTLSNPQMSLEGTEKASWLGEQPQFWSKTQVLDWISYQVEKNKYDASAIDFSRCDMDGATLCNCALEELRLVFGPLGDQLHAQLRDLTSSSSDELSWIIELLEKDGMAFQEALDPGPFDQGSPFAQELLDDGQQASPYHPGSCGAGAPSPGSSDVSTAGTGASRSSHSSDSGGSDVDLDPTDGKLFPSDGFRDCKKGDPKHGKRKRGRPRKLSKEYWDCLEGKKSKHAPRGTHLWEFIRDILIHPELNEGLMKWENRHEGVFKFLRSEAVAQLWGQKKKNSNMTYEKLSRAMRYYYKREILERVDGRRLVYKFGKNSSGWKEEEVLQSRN
Method in brief: as §1

CRX = CRX (Homo sapiens, UniProt O43186 1-299); details: protein: recombinant; tags: N-terminal GST; dsDNA, one strand shown
Method in brief: as §1

ETV1 = ETV1 (Homo sapiens, UniProt P50549 1-477); details: protein: recombinant; tags: N-terminal GST; dsDNA, one strand shown
Method in brief: as §1

ELF1, sequence (P32519 whole entry): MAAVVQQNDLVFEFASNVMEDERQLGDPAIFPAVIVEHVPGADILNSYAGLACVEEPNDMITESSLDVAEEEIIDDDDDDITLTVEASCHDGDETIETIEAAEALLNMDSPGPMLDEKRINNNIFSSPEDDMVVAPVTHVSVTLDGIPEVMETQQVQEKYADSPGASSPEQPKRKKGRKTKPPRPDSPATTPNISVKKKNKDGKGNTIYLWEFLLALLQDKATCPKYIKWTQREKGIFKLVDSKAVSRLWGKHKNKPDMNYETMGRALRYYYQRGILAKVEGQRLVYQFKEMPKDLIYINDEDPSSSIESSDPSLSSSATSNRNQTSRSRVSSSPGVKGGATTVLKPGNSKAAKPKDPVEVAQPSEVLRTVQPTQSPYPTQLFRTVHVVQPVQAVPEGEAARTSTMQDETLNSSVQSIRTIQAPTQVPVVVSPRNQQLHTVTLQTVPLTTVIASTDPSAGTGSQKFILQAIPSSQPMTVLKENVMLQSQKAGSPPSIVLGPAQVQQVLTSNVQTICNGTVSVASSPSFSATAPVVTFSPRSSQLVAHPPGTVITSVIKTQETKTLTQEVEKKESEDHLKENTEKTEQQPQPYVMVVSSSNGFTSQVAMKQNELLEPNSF
CRX, sequence (O43186 whole entry): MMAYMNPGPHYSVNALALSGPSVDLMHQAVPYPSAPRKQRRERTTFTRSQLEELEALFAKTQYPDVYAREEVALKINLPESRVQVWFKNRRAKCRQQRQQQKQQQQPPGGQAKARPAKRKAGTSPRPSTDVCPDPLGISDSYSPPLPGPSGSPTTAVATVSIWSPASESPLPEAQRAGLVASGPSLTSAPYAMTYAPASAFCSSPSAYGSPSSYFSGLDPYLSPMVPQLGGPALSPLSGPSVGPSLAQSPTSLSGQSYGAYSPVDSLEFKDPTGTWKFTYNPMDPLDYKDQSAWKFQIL
ETV1, sequence (P50549 whole entry): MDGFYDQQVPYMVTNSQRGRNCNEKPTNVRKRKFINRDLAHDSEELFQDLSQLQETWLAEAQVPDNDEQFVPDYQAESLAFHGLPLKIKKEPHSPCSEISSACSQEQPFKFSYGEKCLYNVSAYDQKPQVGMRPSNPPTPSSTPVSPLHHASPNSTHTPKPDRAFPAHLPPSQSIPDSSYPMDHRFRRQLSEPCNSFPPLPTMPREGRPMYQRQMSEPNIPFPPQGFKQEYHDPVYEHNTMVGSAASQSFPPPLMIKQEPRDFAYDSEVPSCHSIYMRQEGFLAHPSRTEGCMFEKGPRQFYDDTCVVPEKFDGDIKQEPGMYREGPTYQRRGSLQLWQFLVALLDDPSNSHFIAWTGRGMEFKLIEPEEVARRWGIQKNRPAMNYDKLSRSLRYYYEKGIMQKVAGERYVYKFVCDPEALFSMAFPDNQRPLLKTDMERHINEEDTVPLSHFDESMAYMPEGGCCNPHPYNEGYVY
HSF1, sequence (Q00613 whole entry): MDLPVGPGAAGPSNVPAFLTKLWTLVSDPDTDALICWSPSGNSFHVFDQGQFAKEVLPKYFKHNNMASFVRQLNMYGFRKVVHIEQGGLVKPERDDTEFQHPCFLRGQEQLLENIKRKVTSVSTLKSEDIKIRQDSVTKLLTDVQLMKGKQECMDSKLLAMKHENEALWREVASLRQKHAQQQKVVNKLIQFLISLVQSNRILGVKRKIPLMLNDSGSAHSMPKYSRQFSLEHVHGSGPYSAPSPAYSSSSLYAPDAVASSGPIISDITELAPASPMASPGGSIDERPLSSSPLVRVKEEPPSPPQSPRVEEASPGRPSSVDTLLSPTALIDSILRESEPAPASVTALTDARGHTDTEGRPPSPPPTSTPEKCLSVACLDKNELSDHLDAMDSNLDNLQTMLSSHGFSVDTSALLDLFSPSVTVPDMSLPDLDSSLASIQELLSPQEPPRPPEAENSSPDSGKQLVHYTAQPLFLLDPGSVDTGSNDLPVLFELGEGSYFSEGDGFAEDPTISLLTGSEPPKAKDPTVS
ETV5, sequence (P41161 whole entry): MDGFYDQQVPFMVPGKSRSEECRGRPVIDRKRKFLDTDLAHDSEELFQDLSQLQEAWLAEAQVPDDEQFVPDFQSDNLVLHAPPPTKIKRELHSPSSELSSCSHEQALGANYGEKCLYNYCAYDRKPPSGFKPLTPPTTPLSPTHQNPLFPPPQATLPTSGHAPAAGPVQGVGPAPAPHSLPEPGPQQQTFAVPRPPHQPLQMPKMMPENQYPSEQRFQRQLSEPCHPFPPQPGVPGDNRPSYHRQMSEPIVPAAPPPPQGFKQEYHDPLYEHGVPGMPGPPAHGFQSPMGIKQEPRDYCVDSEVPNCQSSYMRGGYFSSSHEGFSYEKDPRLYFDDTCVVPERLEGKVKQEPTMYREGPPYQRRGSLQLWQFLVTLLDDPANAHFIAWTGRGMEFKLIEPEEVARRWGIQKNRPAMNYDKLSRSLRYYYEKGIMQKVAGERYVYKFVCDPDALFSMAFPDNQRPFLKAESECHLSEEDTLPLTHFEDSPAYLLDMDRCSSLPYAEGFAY
ELF4, sequence (Q99607 whole entry): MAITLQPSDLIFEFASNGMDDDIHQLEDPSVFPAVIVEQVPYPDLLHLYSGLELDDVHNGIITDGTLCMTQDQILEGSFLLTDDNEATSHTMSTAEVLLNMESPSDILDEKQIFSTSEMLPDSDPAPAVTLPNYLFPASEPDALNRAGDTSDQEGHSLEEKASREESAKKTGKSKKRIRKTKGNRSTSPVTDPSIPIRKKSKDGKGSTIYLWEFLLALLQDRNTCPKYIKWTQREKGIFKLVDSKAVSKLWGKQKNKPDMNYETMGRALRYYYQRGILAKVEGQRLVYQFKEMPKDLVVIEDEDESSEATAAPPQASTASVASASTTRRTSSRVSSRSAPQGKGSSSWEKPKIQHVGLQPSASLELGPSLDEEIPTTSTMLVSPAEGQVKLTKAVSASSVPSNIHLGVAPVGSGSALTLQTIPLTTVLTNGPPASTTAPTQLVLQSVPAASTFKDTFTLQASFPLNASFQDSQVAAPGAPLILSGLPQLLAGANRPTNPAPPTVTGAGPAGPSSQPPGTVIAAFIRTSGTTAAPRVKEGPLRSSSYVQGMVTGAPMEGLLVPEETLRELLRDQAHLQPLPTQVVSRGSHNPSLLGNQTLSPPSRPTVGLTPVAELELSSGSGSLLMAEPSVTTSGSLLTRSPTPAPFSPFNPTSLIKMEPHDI
SPIB, sequence (Q01892 whole entry): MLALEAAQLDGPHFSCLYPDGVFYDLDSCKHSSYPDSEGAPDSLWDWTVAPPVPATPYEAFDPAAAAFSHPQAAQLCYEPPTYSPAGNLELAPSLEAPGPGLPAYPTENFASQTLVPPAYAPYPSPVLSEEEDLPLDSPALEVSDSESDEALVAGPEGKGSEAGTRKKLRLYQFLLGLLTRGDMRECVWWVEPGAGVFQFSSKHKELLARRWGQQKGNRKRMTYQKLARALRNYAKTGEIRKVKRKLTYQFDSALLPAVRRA

Sequence: CTACGA
- binding signal (FLI1): 1.16 fold enrichment (6-mer frequency, TF over GST control)
- binding signal (ELK1): 1.24 fold enrichment (6-mer frequency, TF over GST control)
- binding signal (GABPA): 1.29 fold enrichment (6-mer frequency, TF over GST control)
- binding signal (ERG): 1.2 fold enrichment (6-mer frequency, TF over GST control)
- binding signal (ELF1): 1.27 fold enrichment (6-mer frequency, TF over GST control)
- binding signal (EHF): 1.25 fold enrichment (6-mer frequency, TF over GST control)
- binding signal (SPI1): 1.14 fold enrichment (6-mer frequency, TF over GST control)
- binding signal (SPIB): 1.23 fold enrichment (6-mer frequency, TF over GST control)
- binding signal (ELK3): 1.33 fold enrichment (6-mer frequency, TF over GST control)
- binding signal (FEV): 1.34 fold enrichment (6-mer frequency, TF over GST control)
- binding signal (ETV5): 1.2 fold enrichment (6-mer frequency, TF over GST control)
- binding signal (HSF1): 1.25 fold enrichment (6-mer frequency, TF over GST control)
- binding signal (SPIC): 1.17 fold enrichment (6-mer frequency, TF over GST control)
- binding signal (ELF4): 1.24 fold enrichment (6-mer frequency, TF over GST control)
- binding signal (ELK4): 1.22 fold enrichment (6-mer frequency, TF over GST control)
- binding signal (ETV2): 1.47 fold enrichment (6-mer frequency, TF over GST control)
- binding signal (ELF3): 1.5 fold enrichment (6-mer frequency, TF over GST control)
- binding signal (CRX): 1.21 fold enrichment (6-mer frequency, TF over GST control)
- binding signal (ETV1): 1.19 fold enrichment (6-mer frequency, TF over GST control)
